Structures are written as SMILES. Among all 350,000 compounds or so, about 450 (0.13%) were called active. How the calls were made is not given here. Only a sample is shown. Potency and affinity values are given separately.

The nature of this assay: inhibitors of VEEV TC-83 cytopathic effect, confirmation, Vero cells (AID 588727). To be noted: VEEV TC-83 cytopathic effect inhibition, at 20 µM; stronger effect = higher value unless noted.
What is called inhibition is how much of the control response was suppressed. On to `CC(C)CCC(=O)N1CCC(N2CCC(C(=O)NCc3ccccn3)CC2)CC1`, for which the inhibition is 0.93% (inactive).

For `CC(C)(C)n1nc2c(c1NC(=O)c1ccc(F)c(F)c1)CS(=O)(=O)C2`, the inhibition was 0.7% (inactive).

As to `O=C(C1CC(=O)N(c2ccc(F)cc2)C1)N1CCCCCC1` (stereo not drawn), the inhibition entry was “inactive”.

As for `O=C1c2cccnc2C(=O)N1CO`, the inhibition is 0.3% (inactive).

Take `CC(C)(C)C1CCc2c(sc3c2C(=O)NC(c2ccco2)N3)C1` (stereo not drawn): the inhibition was 0.21% (inactive).

On to `CCC(=O)Nc1cc(C(=O)O)ccc1Sc1ccccc1`, for which the inhibition is 0.44% (inactive).

Turning to `Cn1cc(CCC(=O)NCc2cccc(Cl)c2)c2ccccc21`, the inhibition is 0.85% (inactive).

Regarding `O=C(COC(=O)c1ccc(Cl)cc1[N+](=O)[O-])NCc1ccco1`, the inhibition was 0.06% (inactive).

Consider `Cc1ccc(S(=O)(=O)Nc2ccc(C(=O)NCCCn3ccnc3)cc2)cc1[N+](=O)[O-]`, for which the inhibition is 0.22% (inactive).

For `COc1ccc(COC(=O)c2cccc(S(=O)(=O)N3CCN(C(C)=O)CC3)c2)cc1F`, the inhibition is 1.43% (inactive).

With `CC(=O)OC1CCC2(C)C3CCC4(C)C(C(C)=O)CCC4C3CC3OC32C1` (stereo not drawn), the inhibition was 4.89% (inactive).

As to `CC(=O)OC1CC2(O)C3CCC4CC(O)CCC4(C)C3CCC2(C)C1C1=CC(=O)OC1` (stereo not drawn), the inhibition was 24.4% (inactive).

Consider `C[C@]12CCC3C(CC[C@H]4C[C@H](O)CC[C@]34C)C1CC(=O)[C@@H]2O` (stereo partly drawn), for which the inhibition was 2.26% (inactive).

On to `CC12CC[C@H]3[C@@H](CCC4(O)C[C@H](O)CCC34/C=N/NC(=O)Cc3ccccc3)C1(O)CCC2C1=CC(=O)OC1` (stereo partly drawn), for which the inhibition is 1.62% (inactive).

Turning to `CC12CC[C@H]3[C@@H](CCC4(O)C[C@H](O)CCC34/C=N/NC(=O)c3ccccc3F)C1(O)CCC2C1=CC(=O)OC1` (stereo partly drawn), the inhibition was 8.49% (inactive).

For the compound `CC(=O)OC1CC[C@]2(C#N)[C@H]3CC[C@]4(C)[C@H](C5C=CC(=O)O5)CCC4(O)C3CCC2(O)C1` (stereo partly drawn), the inhibition was 21.3% (inactive).

On to `C[C@]12CCC3C(CC[C@@H]4C[C@@H](O)CC[C@]34C)C1CC[C@@H]2O` (stereo partly drawn), for which the inhibition was 1.93% (inactive).

With `CC(C)c1ccc(NC(=O)CN2C(=O)NC3(CCCC3)C2=O)cc1`, the inhibition entry is “inactive”.

Regarding `CCOC(=O)C1CCCN(C(=O)c2cc3cc4ccc(OC)cc4nc3o2)C1` (stereo not drawn), the inhibition was 1.72% (inactive).

As for `Cc1ccc(N2C(=O)N3[C@H]4c5ccccc5OC[C@@H]4[C@@H](c4ccccc4)[C@@]3(C)C2=O)cc1`, the inhibition is 0.66% (inactive).

For `CN(CC(=O)Nc1cccc(F)c1)C(=O)CCc1nc2cc(S(=O)(=O)N3CCOCC3)ccc2n1C`, the inhibition was 0.55% (inactive).

In the case of `CC(C)Oc1ccc(CSc2nnc3n(C)c(=O)c4c5c(sc4n23)CCCC5)cc1`, the inhibition entry is “inactive”.

In the case of `CCCCNC(=O)COC(=O)c1ccc(SC)cc1OC`, the inhibition was 2.58% (inactive).

On to `CC(=O)Nc1ccc(S(=O)(=O)N2CCC(NC(=O)C(Cc3cccc(F)c3)NC(C)=O)CC2)cc1` (stereo not drawn), for which the inhibition was 0.28% (inactive).

In the case of `CC(=O)[C@@]1(O)CCC2C3CC[C@H]4C[C@@H](O)CC[C@]4(C)C3CC[C@@]21C` (stereo partly drawn), the inhibition was 6.31% (inactive).

For the compound `C[C@H]1CC[C@@H]2[C@@H](C)[C@H]3[C@H](C[C@H]4[C@@H]5CC=C6C[C@@H](O[C@@H]7O[C@H](CO)[C@H](O)[C@H](O[C@@H]8O[C@H](CO)[C@@H](O)[C@H](O)[C@H]8O)[C@H]7O[C@@H]7O[C@@H](C)[C@H](O)[C@@H](O)[C@H]7O)CC[C@]6(C)[C@H]5CC[C@]34C)N2C1`, the inhibition result is “inactive”.

Turning to `CC12CC[C@H]3[C@@H](CCC4(O)C[C@H](O)CCC34/C=N/NC(=O)c3ccc(O)cc3)C1(O)CCC2C1=CC(=O)OC1` (stereo partly drawn), the inhibition is 0.73% (inactive).

On to `C[C@]12CCC3C(CCC4=CC(O)CC[C@@]43/C=N/O)C1(O)CCC2C1=CC(=O)OC1` (stereo partly drawn), for which the inhibition is 27.9% (inactive).

`COc1cc(C(=O)N/N=C/C23CC[C@@H](O)CC2(O)CC[C@@H]2[C@@H]3CCC3(C)C(C4=CC(=O)OC4)CCC23O)ccc1O` (stereo partly drawn): the inhibition is 7% (inactive).

With `CC(=O)O[C@@H]1CC[C@]2(C)C3CC[C@@]4(C)C(C[C@@H](O)[C@@H]4O)C3[C@@H](OC(C)=O)C[C@H]2C1` (stereo partly drawn), the inhibition is 0.36% (inactive).

On to `COc1ccc(C(=O)N/N=C/C23CC[C@@H](O)CC2(O)CC[C@@H]2[C@@H]3CCC3(C)C(C4=CC(=O)OC4)CCC23O)cc1` (stereo partly drawn), for which the inhibition is 42.5% (inactive).

Take `CCOc1ccc(N2CC(C(=O)Nc3cccc(C(=O)NC4CC4)c3)CC2=O)cc1` (stereo not drawn): the inhibition was 1.22% (inactive).

Take `Cc1ccccc1OCC(=O)Nc1ccc(N2CCOCC2)cc1N1CCOCC1`: the inhibition was 6.68% (inactive).

For `COc1ccc(C2(C)NC(=O)NC2=O)cc1OC` (stereo not drawn), the inhibition entry was “inactive”.

`COc1ccc(OC(C)c2ccc(C#N)c(=O)[nH]2)cc1` (stereo not drawn): the inhibition was 1% (inactive).

In the case of `Cc1cc(=O)[nH]c(SCn2nnc3ccccc3c2=O)n1`, the inhibition is 0.62% (inactive).

On to `COc1ccc(S(=O)(=O)c2c(O)c3ccc(C(=O)Nc4ccccc4Cl)cc3[nH]c2=O)cc1`, for which the inhibition is 0.45% (inactive).

Take `O=C1COc2ccc(C(=O)COC(=O)c3ccc(S(=O)(=O)C(F)F)cc3)cc2N1`: the inhibition was 3.01% (inactive).

Turning to `COc1cc(/C=N/NC2=NS(=O)(=O)c3ccccc32)cc(OC)c1OC`, the inhibition was 0.18% (inactive).

Turning to `CC12CC[C@H]3[C@@H](CCC4(O)C[C@H](O)CCC34/C=N/NC(=O)c3ccccc3Cl)C1(O)CCC2C1=CC(=O)OC1` (stereo partly drawn), the inhibition was 2.51% (inactive).

In the case of `C[C@]12CC[C@H]3[C@@H](CC[C@]4(O)C[C@@H](O)CC[C@]34C=O)[C@@]1(O)CC[C@@H]2C1=CC(=O)OC1`, the inhibition is 24.6% (inactive).

In the case of `Fc1ccc(-c2nnc(Cc3ccc(Cl)cc3)o2)cc1`, the inhibition result was “inactive”.

Turning to `Cc1ccc(OCCSc2nc(N)cc(N)n2)cc1`, the inhibition is 3.61% (inactive).

On to `O=C(c1ccc(F)cc1)c1ccc(-c2ccc(F)cc2)nc1`, for which the inhibition was 1.5% (inactive).

For `COc1ccc(Cl)c2sc(N(CCN(C)C)C(=O)c3ccc4c(c3)OCCO4)nc12`, the inhibition was 3.95% (inactive).

For `Cc1cc(C)c2nc(N(CCCN(C)C)C(=O)c3ccc4c(c3)OCCO4)sc2c1`, the inhibition is 11.7% (inactive).

For the compound `CN(Cc1ccccc1)C(=O)CN(C)S(=O)(=O)c1ccc(F)cc1`, the inhibition was 0.12% (inactive).

In the case of `COc1ccc2cc(-c3cc(C(=O)OCC(=O)Nc4c(C)n(C)n(-c5ccccc5)c4=O)c4ccccc4n3)ccc2c1`, the inhibition entry is “inactive”.

In the case of `Cc1c(NC(=O)COC(=O)c2cc(-c3cccc4ccccc34)nc3ccccc23)c(=O)n(-c2ccccc2)n1C`, the inhibition was 2.81% (inactive).

Regarding `CC(C)[C@H](NC(=O)C1CC(=O)N(c2ccc3c(c2)OCCO3)C1)C(=O)NC1CCCC1` (stereo partly drawn), the inhibition was 3.54% (inactive).

Turning to `O=C(CSc1nnc(-c2ccccc2Br)o1)N1CCOCC1`, the inhibition is 0.96% (inactive).

In the case of `O=C1NC(=O)C(Cc2cccc(Oc3ccccc3)c2)S1` (stereo not drawn), the inhibition was 0.8% (inactive).

For `Cc1ccc(CC2SC(=O)NC2=O)cc1Cl` (stereo not drawn), the inhibition was 4.25% (inactive).

On to `Cc1ccccc1N1C(=O)C(Cc2ccc(F)cc2)S/C1=C(\C#N)C(N)=O` (stereo not drawn), for which the inhibition is 0.67% (inactive).

With `Nc1ccc(CC2SC(=O)NC2=O)cc1` (stereo not drawn), the inhibition was 0.36% (inactive).

Turning to `COc1ccc(/C=C(/NC(=O)c2ccccc2)C(=O)N2CCCC2)cc1`, the inhibition was 1.46% (inactive).

As to `CCN(Cc1ccccc1)C(=O)c1ccc(N(C)S(=O)(=O)c2ccc(C)cc2)cc1`, the inhibition was 10.1% (inactive).

`CC(=O)NC1=NN(C(C)=O)C(c2ccc(C)cc2)S1` (stereo not drawn): the inhibition was 0.39% (inactive).

Consider `Cc1[nH]c2ccccc2c1/C=N/NC(=O)c1cccc(F)c1`, for which the inhibition is 4.66% (inactive).

Regarding `CCOC(=O)CNC(=O)CSc1nc(C(C)C)nc2c1cnn2-c1ccccc1`, the inhibition is 8.46% (inactive).

For the compound `COc1ccc(-c2cc(=O)oc3cc(OC(C)C(=O)NCCCn4ccnc4)ccc23)cc1` (stereo not drawn), the inhibition is 1.83% (inactive).

Turning to `CCCc1nc2c(=O)n(C)c(=O)[nH]c2n1CCC`, the inhibition was 0.72% (inactive).

With `CCn1c(=O)c2[nH]c(SC)nc2n(CC)c1=O`, the inhibition was 1.13% (inactive).

`COc1ccccc1-c1ccc2c(c1)O[C@@H](CN(C)C(=O)Nc1cccc(F)c1)[C@H](C)CN([C@H](C)CO)S2(=O)=O`: the inhibition is 5.59% (inactive).

`O=C(N/N=C(/CC(=O)c1cccs1)C(F)(F)F)c1ccc(O)cc1`: the inhibition was 0.06% (inactive).

Consider `O=C(N/N=C(\CC(=O)c1cccs1)C(F)(F)F)c1cccnc1`, for which the inhibition entry is “inactive”.

Turning to `CCOCCn1c(CN2CCN(c3cccc(Cl)c3)CC2)nc2c1c(=O)n(C)c(=O)n2C`, the inhibition result was “inactive”.

Consider `COc1ccc(N2CCN(C(=O)c3cc(=O)c4cc(Cl)ccc4o3)CC2)cc1`, for which the inhibition is 0.39% (inactive).

In the case of `COC(=O)c1ccc(C(=O)OCc2nc3cc4ccccc4cc3[nH]2)cc1`, the inhibition was 0.06% (inactive).

For the compound `Nc1ccc(C(=O)OCc2nc3ccccc3[nH]2)cc1`, the inhibition is 2.64% (inactive).

In the case of `COc1ccc(CN(CC(=O)NCc2ccc(F)cc2)C(=O)c2csnn2)cc1`, the inhibition was 1.52% (inactive).

Take `COc1ccc(NC(=O)c2nc[nH]c2C(=O)NCC(=O)OC(C)(C)C)cc1`: the inhibition is 3.26% (inactive).

As to `Cc1ccc(C(=O)NNC(=O)c2ccco2)cc1`, the inhibition was 1.42% (inactive).

On to `Cc1cccc(C(=O)NC(=S)NCc2ccccc2)c1`, for which the inhibition was 2.47% (inactive).

In the case of `Cc1ccc(C(=O)NC(=S)NNC(=O)c2ccccc2)cc1`, the inhibition is 0.96% (inactive).

As for `Cc1cccc(C(=O)NC(=S)NNC(=O)c2cccs2)c1`, the inhibition result is “inactive”.

In the case of `O=C(NNC(=S)NC(=O)c1cccs1)c1ccc(O)cc1`, the inhibition was 3.95% (inactive).

Regarding `Cc1cccc(C(=O)NNC(=S)NC(=O)c2ccccc2)c1`, the inhibition is 46.7% (inactive).

In the case of `O=C(NNC(=S)NC(=O)c1ccccc1)c1ccc(O)cc1`, the inhibition was 4.47% (inactive).

`O=C(NNC(=S)NC(=O)c1ccco1)c1ccc(F)cc1`: the inhibition was 0.7% (inactive).

Regarding `COc1ccccc1NC(=O)C1CCN(S(=O)(=O)c2cccc3nonc23)CC1`, the inhibition is 9.33% (inactive).

Turning to `CCOC(=O)c1ccc(NC(=O)CSc2nnc(CNc3ccc(OC)cc3)n2C)cc1`, the inhibition is 0.98% (inactive).

As to `O=C(c1ccc(N2CCOCC2)c([N+](=O)[O-])c1)N1CCCCC1`, the inhibition is 2.47% (inactive).

Values taken from PubChem BioAssay AID588727 (Southern Research Specialized Biocontainment Screening …, 2011).
